Out of some 290,000 compounds screened, about 260 (0.09%) were called active. Cut-off read from the data, not from the text of the source: active = inhibition above about 50%; inactive = the rest. What follows is part of a selection rich in actives, with near analogues and random picks from the rest. Entries with a potency or affinity are not part of this list.
biological target: Kappa-type opioid receptor (Homo sapiens) (UniProt P41145); assay: kappa opioid receptor blockers – cell-based, luminescence, uHTS (AID 1778); details: KOR beta-arrestin recruitment, antagonist mode, active compounds read high; at 10 µM unless noted
Sequence (P41145 whole entry, looked up): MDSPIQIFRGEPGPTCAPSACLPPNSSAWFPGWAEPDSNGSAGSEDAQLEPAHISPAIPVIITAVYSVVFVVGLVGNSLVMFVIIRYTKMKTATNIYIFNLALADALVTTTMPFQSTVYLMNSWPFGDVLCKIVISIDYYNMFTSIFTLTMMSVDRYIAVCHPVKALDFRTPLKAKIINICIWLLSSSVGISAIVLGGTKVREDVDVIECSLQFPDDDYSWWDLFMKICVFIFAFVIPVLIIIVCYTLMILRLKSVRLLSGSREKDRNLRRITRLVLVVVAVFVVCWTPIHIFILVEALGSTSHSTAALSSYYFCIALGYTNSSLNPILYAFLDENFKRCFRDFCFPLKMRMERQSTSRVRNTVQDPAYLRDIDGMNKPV

Row | SMILES | inhibition
1 | O=C(c1cc(F)ccc1F)C1CCCN(C(=O)CCCN2CCCCC2=O)C1 (stereo unspecified) | 20.7% (inactive)
2 | COc1ccc(CCN2C(=O)C(Oc3ccccc3C)C2c2ccc3c(c2)OCO3)cc1 (stereo unspecified) | -11% (inactive)
3 | Oc1ccc(Nc2ccnc3cc(Cl)ccc23)cc1 | 25.2% (inactive)
4 | Cc1ccccc1N(C(=O)Cn1nnc(-c2cccs2)n1)C(C(=O)NCCC(C)C)c1ccco1 (stereo unspecified) | 23.7% (inactive)
5 | COc1ccc(CSc2cccc3cccnc23)cc1[N+](=O)[O-] | -30.5% (inactive)
6 | O=[N+]([O-])c1ccccc1S(=O)(=O)Nc1ncccn1 | -24.4% (inactive)
7 | O=C(C#Cc1ccccc1)c1cccc([N+](=O)[O-])c1 | -9.6% (inactive)
8 | CCC1CCCCN1C(=O)CSc1nc(N)cc(N)n1 (stereo unspecified) | 0.8% [at 20 µM] (inactive)
9 | CCCN1C(=O)/C(=C\C=C2/Sc3ccccc3N2CC)SC1=S | -42.6% [at 20 µM] (inactive)
10 | CCOC(=O)c1c(C)[nH]c(C)c1C(=O)CSc1nc2ccccc2c(=O)n1-c1ccc(Cl)cc1 | -15.4% (inactive)
11 | COc1cccc2sc(Nc3nc(-c4ccncc4)cs3)nc12 | -21.7% (inactive)
12 | COc1ccccc1NC(=O)c1ccc(CSc2ncccn2)cc1 | 7.4% (inactive)
13 | O=C(Nc1nc2ccc(F)cc2s1)c1cccs1 | -4.2% (inactive)
14 | CC/C(C)=N/Oc1nc(C)cc(C)n1 | -35.7% (inactive)
15 | CC(=O)/C(=N\Nc1ccccc1)Sc1cccc2cccnc12 | 13.9% (inactive)
16 | CN1/C(=C\C=C2/SC(=S)N(CC(=O)O)C2=O)C(C)(C)c2ccccc21 | 77.1% [at 20 µM] (active)
17 | COc1ccc(C(=O)/C=C/C(=O)N(CC(=O)NC2CCCCC2)Cc2ccc(F)cc2)c(O)c1 | 33.1% (inactive)
18 | Cc1cccc(N2CCN(S(=O)(=O)c3cccc4nonc34)CC2)c1C | 3% (inactive)
19 | NNC(=O)c1cc(-c2cccs2)nc2ccccc12 | 40.8% (inactive)
20 | CSc1ccc(NC(=O)NCCCN2CCC(Cc3ccccc3)CC2)cc1 | -20.9% (inactive)
21 | C/C(=N\Nc1nc2ccccc2[nH]1)c1ccc(Cl)s1 | 20.9% (inactive)
22 | Cc1ccc(NC(=O)Cn2cc(S(=O)(=O)c3ccc(F)cc3)c(=O)c3cc(F)ccc32)cc1 | -36.8% (inactive)
23 | COc1ccc(NC(=O)/C(Cl)=C(/Cl)S(=O)(=O)Cc2ccccc2)cn1 | 58.9% (inactive)

Row | SMILES | inhibition
24 | O=C(NC1(C(F)(F)F)OCCO1)c1ccc(F)cc1 | -28.6% [at 20 µM] (inactive)
25 | COc1ccc(N2CCN(C(=O)c3cc4c(=O)n(Cc5ccccc5)ccc4nc3C)CC2)cc1 | -13.1% (inactive)
26 | Cc1ccc2ccc3ccc(C)nc3c2n1 | -8.8% [at 20 µM] (inactive)
27 | Cc1ccc(Nc2nc3c(c(=O)[nH]2)CCCC3)cc1 | -0.9% (inactive)
28 | COc1ccc(/C=C(/C(=O)c2cccs2)N2C=CC=CC2=C(C#N)C#N)cc1 | -7.8% (inactive)
29 | COC(=O)C1c2ccccc2-c2ccccc21 | -7.3% (inactive)
30 | O=C(c1ccc(CNS(=O)(=O)c2ccc(Br)cc2)cc1)N1CCCCCC1 | -30.5% (inactive)
31 | CCOc1ccc2noc3c2c1C(=O)c1ccccc1-3 | 7.4% (inactive)
32 | CN(C)c1cc(Nc2cccc(O)c2)c([N+](=O)[O-])c2nonc12 | -7.7% (inactive)
33 | CS(=O)(=O)NCCCCCCNS(C)(=O)=O | -28.3% (inactive)
34 | COc1ccc(C2(NC(C)=O)CCN(C(=O)c3cccs3)CC2)cc1 | -9.8% (inactive)
35 | O=C(c1ccccn1)N1CCN(c2cccc(C(F)(F)F)c2)CC1 | -1.3% (inactive)
36 | COc1ccc(C(=O)/C=C/C(=O)N(Cc2ccccc2OC)C(C(=O)NC2CCCCC2)c2ccncc2)c(O)c1 (stereo unspecified) | 12.2% (inactive)
37 | O=C(Nc1cccc(C(=O)O)c1)/C(=C\c1ccccc1)NC(=O)c1cccc2ccccc12 | -20.3% [at 20 µM] (inactive)
38 | O=[N+]([O-])c1ccc(Nc2ccccc2O)c2nonc12 | 10.2% [at 20 µM] (inactive)
39 | NS(=O)(=O)c1ccc(Nc2ccc([N+](=O)[O-])c3nonc23)cc1 | -10.8% (inactive)
40 | CC(C)NS(=O)(=O)c1ccc(CCC(=O)Nc2ccc3c(c2)OCCO3)cc1 | 7.5% (inactive)
41 | O=C(N/N=C(\c1ccccc1)c1cccnc1)c1ccc(O)cc1 | 28.3% (inactive)
42 | O=C(CCc1ccccc1)Nc1nnc(-c2ccc3c(c2)OCCO3)o1 | 11.2% (inactive)
43 | C/C(=N\NC(=O)COc1ccccc1-c1ccccc1)c1ccc(O)cc1O | -14.4% (inactive)
44 | CCCc1nc2oc3c(N4CCNCC4)ncnc3c2c2c1CCCC2 | 14.5% (inactive)
45 | Cc1cccc(NC(=O)CSc2cccc3cccnc23)c1 | -3% (inactive)
46 | CCOC(=O)Cc1[nH]nc2c1C(Cc1ccccc1)C(C#N)=C(N)O2 (stereo unspecified) | -4.1% (inactive)

Reference: PubChem BioAssay AID1778 (Sanford-Burnham Center for Chemical Genomics, 2009)
